This excerpt belongs to a sample that is enriched for hits.
AMA1 RON2 block – inhibitors of Plasmodium falciparum AMA1-RON2 interaction | AlphaScreen AMA1-biotinylated RON2 peptide binding | Potency, µM (series often up to 58.2 µM), for inactives: top-dose activity change, negative = inhibition, hits mostly inhibitors | 0.2% of 360,000 active; active = well fitted inhibition curve with a large enough effect; inconclusive = small, poorly fitted or top-dose-only effect; inactive = no such curve, though single readings can be large or run the other way;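 also: potency is read from the fitted curve at half-maximal effect; 0% = vehicle wells and -100% = peptide control; nearly all actives have a fitted effect of over 45% in size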
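AMA1 (3D7) with his tag at 25 nM final met compounds first, then biotinylated RON2 peptide at 25 nM; detection used donor plus acceptor beads, 10 µg/mL apiece, read by AlphaScreen after 30 min at room temperature.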
Shiga toxin inh – blocks Shiga toxin action in Vero cells. Vero cells, Shiga toxin protein synthesis inhibition reporter. inhibition, % at 38.7 µM. 9.2% of 290,000 active. AID 2315; in the data active = inhibition mostly above about 28%, no sharp cut-off; inactive = mostly below about 43%; also: 0% is about no effect
Marburg entry inh – blocks Marburg virus binding to or entry into cells; Marburg virus pseudotyped entry inhibition, cell reporter; Potency, µM (top dose mostly 37.8 µM), inactives show at the top dose activity change, negative = inhibition, usual class: inhibitors; 1.8% of 300,000 active; AID 540276; calls by dose curve; tested in HEK293 cells; also: potency is read from the fitted curve at half-maximal effect; % is scaled to controls: 0 for no effect and ±100 for the full control effect
Cycloheximide cs – counter-screen hit for Shiga toxin inhibitors, cycloheximide | AID 2314 | 12% of 300,000 active | max response, % | cell reporter, cycloheximide protein synthesis inhibition counterscreen; in the data active = max response mostly above about 13%, no sharp cut-off; inactive = mostly below about 14%; also: read at 38.3 µM for the half of the compounds with a filed dose; 0% is about no effect
LASV entry inh – blocks Lassa virus binding to or entry into cells | 1.2% of 300,000 active | Potency, µM (doses to about 37.9 µM), inactives show top-dose activity change, negative = inhibition, hits mostly inhibitors | Lassa virus pseudotype entry inhibition, cell reporter; calls by dose curve; tested in HEK293 cells; also: potency is read from the fitted curve at half-maximal effect; % is scaled to controls: 0 for no effect and ±100 for the full control effect; nearly all actives have a fitted effect of over 50% in size
* hit, by the source's call; ? = inconclusive; . = not tested or not shown; + = active, no number; [ ] = another dose, or the depositor's remark.

SMILES | AMA1 RON2 block | Shiga toxin inh | Marburg entry inh | Cycloheximide cs | LASV entry inh
CC(=O)N1CCc2c(sc(NC(=O)c3ccc4c(c3)OCCO4)c2C#N)C1 | -13.0% | 12.7 | . | 12.5* | .
Cc1cccc(-n2ncc3c(N4CCOCC4)ncnc32)c1 | 14.2% | -10.9 | 3.66µM* | 15.4* | 1.64µM*
COc1ccc(C(=O)CSc2nnc(CNc3ccc(F)cc3)o2)cc1 | 10.1% | 8.5 | 0.1%[46.1 µM] | -2.3 | .
CN(C)CCNC(=O)c1cc2c(s1)-c1ccccc1OC2 | 9.6% | 46.6* | . | 40.2* | .
COC(=O)Nc1nc2c(s1)CCCC2 | -0.3% | 35.5* | 4.4% | 28.1* | ?
Cc1cccc(N(CC(=O)NCc2ccco2)C(=O)CCC(=O)Nc2nccs2)c1 | -1.0% | -12.7 | -18.9%[46.1 µM] | 0.8 | -1.3%[46.1 µM]
Cc1ccc(-c2nc3ccccc3c(=O)o2)cc1 | 4.3% | . | . | 23.1* | .
O=c1c2c3c(sc2nc2n1CCCCC2)CCCCC3 | . | 73.5* | 2.0% | 28.3* | .
O=C(c1ccc(F)c(F)c1)N1CCCc2ccccc21 | 0.2% | 1.3 | . | -3.9 | .
CCC(=O)Nc1ccc2c(c1)nc1n2CCSC1 | 6.7% | -2.3 | ? | 13.6 | 6.9%
O=C(c1cc(COc2cccc(C(F)(F)F)c2)on1)N1C[C@H]2CC[C@H]1C2 | -5.7% | 80.2* | ? | 30.5* | -8.9%
COc1ccc(NC2=C(Cl)C(=O)N(CCc3ccccc3)C2=O)c(OC)c1 | ? | 58.7* | -6.5% | 73.0* | 12.4%
O=C(Nc1ccc2c(c1)OCO2)Nc1ccccc1F | -14.7% | 108.5* | . | 57.1* | .
O=C(/C=C/c1ccccc1[N+](=O)[O-])Nc1cccnc1 | -6.6% | 44.8* | ? | 35.7* | ?
O=C(CSc1nc2c([nH]c3ccccc32)c(=O)n1-c1cccc(Cl)c1)c1ccccc1 | . | . | . | . | 1.9%[46.1 µM]
C=CCNC(=S)Nc1sc2c(c1C(N)=O)CCCC2 | 59.1% | 55.9 | 1.6%[46.1 µM] | 14.7* | 0.4%
O=C(CCC1N=C2c3ccccc3N=C(SCc3ccc(F)cc3)N2C1=O)NCCc1ccccc1 (stereo not given) | . | . | . | . | -1.8%[46.1 µM]
O=C(Nc1ccc(Cl)cc1)c1cc2c(Cl)nc3ccccc3c2s1 | . | . | -0.3%[46.1 µM] | . | -4.8%[46.1 µM]
NC(=O)Nc1sc(-c2ccc(F)cc2)cc1C(N)=O | . | 4.1 | . | 16.7* | .
COC(=O)c1cccc(NC(=O)COC(=O)CSc2nc(C)cc(C)n2)c1 | 0.5% | -16.7 | 14.4% | 0.3 | 7.0%
Cc1cccc(CSc2ncnc3ccccc23)c1 | 27.6% | 61.6* | -5.9%[46.1 µM] | 22.1* | 2.6%
CC(C)(C)NC(=O)COC(=O)/C=C/c1ccc(F)cc1 | 11.5% | 42.7 | 15.0% | 24.0* | -6.6%
Nc1sc2c(c1C(=O)c1ccc(Cl)cc1)CCCC2 | . | 12.8 | . | 7.5 | .
O=C(/C=C\Nc1cccc(F)c1)c1cccs1 | -1.2% | 42.1* | ? | 39.6* | 11.2µM*
CCN(CC)C(=O)c1cc2c(=O)c3cc(Cl)ccc3oc2nc1C | 10.4% | 14.0 | 27.8%[46.1 µM] | 14.2 | 3.7%
SMILES | AMA1 RON2 block | Shiga toxin inh | Marburg entry inh | Cycloheximide cs | LASV entry inh
Cc1oc(C(=O)O)cc1CSCc1cc(C(=O)O)c(C)o1 | -7.6% | 16.2 | 16.5% | 12.0* | 27.5%
CCOc1ccc(/C=N/O)cc1 | 2.4% | -12.8 | 7.2% | -3.5 | .
COCCn1c(=S)[nH]c2cc(C(=O)NC3CCCC(C)C3C)ccc2c1=O (stereo not given) | 138.1% | . | . | . | .
S=C(c1ccc(-c2ccc(Cl)c(Cl)c2)o1)N1CCOCC1 | -20.6% | 95.6* | -21.7% | 62.3* | ?
COc1ccccc1NS(=O)(=O)c1cc2c3c(c1)CCN3C(=O)CC2 | -9.4% | . | -14.0% | . | 1.1%
CC(=O)c1ccc(N2CCN(C(=O)CCCCn3c(=O)[nH]c4ccccc4c3=O)CC2)cc1 | . | . | . | . | -2.0%[46.1 µM]
Cc1nn(-c2ccccc2)c(C)c1/C=N/NC(=O)c1cccs1 | 0.3% | 25.9 | 11.2µM* | 14.5* | 3.16µM*
CN(Cc1ccsc1)C(=O)CCc1nnc(CCCc2ccccc2)o1 | 8.1% | 123.9* | . | 47.3* | .
CCCOc1ccc(N/C=C/C(=O)c2cc(OC)c(OC)c(OC)c2)cc1 | -3.6% | . | . | 5.5 | .
Cc1ccc2c(C(=O)CSc3ccccc3)c(C)[nH]c2c1 | 6.2% | 34.3 | ? | 8.3 | 15.4%
c1cc2[nH]snc2c2nc(C3CC3)nc12 | -27.4% | 31.2 | -12.8% | 28.1* | -6.0%
O=C(COC(=O)c1ccc[nH]c1=O)NCCc1ccc(F)cc1 | -10.1% | 0.9 | -5.2%[46.1 µM] | 12.7 | 22.0%
O=C(NCCc1ccc2c(c1)OCCO2)c1cccc(F)c1 | -4.2% | 43.4* | -17.7% | 51.3* | 2.3%
CCOc1ccccc1N(CC(=O)N(C)Cc1ccccc1)S(=O)(=O)c1ccccc1 | -5.8% | 57.7* | -27.0% | 26.1 | ?
O=C(Cc1ccccc1)Nc1ccc(NC(=O)c2ccco2)cc1 | 7.0% | 51.2* | ? | 18.0* | -0.5%[46.1 µM]
O=C(NC(=S)Nc1ccc([N+](=O)[O-])cc1)c1ccco1 | 20.8% | . | . | . | .
O=C(Cn1cccc1C(=O)c1ccccc1)NCc1ccccc1Cl | 1.5% | 75.0* | -2.2%[46.1 µM] | 37.6* | 4.6%[46.1 µM]
CCn1c(C)nc2cc(C(=O)NNC(=O)Nc3ccc(Cl)c(Cl)c3)ccc21 | . | 24.2 | . | -2.1 | .
Cc1onc(-c2cccc(Cl)c2Cl)c1C(=O)O/N=C(\N)c1ccc([N+](=O)[O-])o1 | -23.2% | 32.2 | 12.5%[14.2 µM] | 9.1* | 8.3%
NNC(=O)c1cn2ccccc2n1 | 72.7% | 59.6* | ? | 29.0* | 29.5%
Nc1c(C(=O)Nc2ccc(F)cc2)sc2nc(-c3ccco3)ccc12 | 27.6% | 67.1 | ? | 32.4* | ?
CN(C)S(=O)(=O)c1ccc(C(=O)NCCS(=O)(=O)N2CCN(c3ccccc3)CC2)cc1 | . | . | . | . | 13.8%[46.1 µM]
CCCCNC(=O)CN(Cc1ccco1)S(=O)(=O)c1ccc(C(C)=O)cc1 | 8.5% | . | . | . | .
COc1ccc(Nc2cc(C)c3ccc(O)cc3n2)cc1 | -2.8% | 51.6* | . | 45.5* | .
Cc1ccc(C)c(NC(=O)C(OC(=O)c2ccc(CO)cc2)c2ccccc2)c1 (stereo not given) | 95.9% | . | -33.1% | . | -7.5%
COc1cccc(OCc2cc(C(=O)NC3CCOCC3)no2)c1 | 9.0% | 81.8* | . | 45.9* | .
Cc1cccc(C(=O)N[C@H](C(=O)Nc2nc3ccccc3[nH]2)C(C)C)c1 | 59.0% | 8.9 | . | 10.7 | .
Cc1noc(NS(=O)(=O)c2ccc(N/C=C/C(=O)c3ccc4c(c3)OCO4)cc2)c1C | -6.2% | 120.2* | ? | 59.1* | 12.3%
Cc1nn(C)cc1C1Nc2ccccc2C(=O)N1O (stereo not given) | -3.0% | 43.1 | 3.9% | 6.5 | 3.5%
O=C(Nc1ccc(F)cc1F)c1ccc(CN2CC(=O)N3CCCCC3C2=O)cc1 (stereo not given) | . | . | . | . | -5.8%[46.1 µM]

Compound activity deposited in PubChem by National Center for Advancing Translational Sciences (NCATS).
